# Results from PubChem BioAssay AID485360 (National Center for Advancing Translational Sciences (NCATS), 2010).
# Values joined by “and” are separate entries in the source; they are usually repeats but may differ in a detail not shown here. Identical values can stand only once. The whole screen tested about 230,000 compounds, of which about 1,500 (0.65%) were called active. About 3% were inconclusive and are not listed. Calls follow the shape of the dose curve; as a rule, active = well fitted inhibition curve with a large enough effect; inconclusive = small, poorly fitted or top-dose-only effect; inactive = no such curve, though single readings can be large or run the other way. For the sample, actives were picked, then their nearest neighbours and some compounds at random. Some compounds were tested as several samples or in several runs, with calls that do not always agree.
# Target: Lethal(3)malignant brain tumor-like protein 1 (Homo sapiens) (UniProt Q9Y468)
# Sequence (Q9Y468 whole entry, looked up): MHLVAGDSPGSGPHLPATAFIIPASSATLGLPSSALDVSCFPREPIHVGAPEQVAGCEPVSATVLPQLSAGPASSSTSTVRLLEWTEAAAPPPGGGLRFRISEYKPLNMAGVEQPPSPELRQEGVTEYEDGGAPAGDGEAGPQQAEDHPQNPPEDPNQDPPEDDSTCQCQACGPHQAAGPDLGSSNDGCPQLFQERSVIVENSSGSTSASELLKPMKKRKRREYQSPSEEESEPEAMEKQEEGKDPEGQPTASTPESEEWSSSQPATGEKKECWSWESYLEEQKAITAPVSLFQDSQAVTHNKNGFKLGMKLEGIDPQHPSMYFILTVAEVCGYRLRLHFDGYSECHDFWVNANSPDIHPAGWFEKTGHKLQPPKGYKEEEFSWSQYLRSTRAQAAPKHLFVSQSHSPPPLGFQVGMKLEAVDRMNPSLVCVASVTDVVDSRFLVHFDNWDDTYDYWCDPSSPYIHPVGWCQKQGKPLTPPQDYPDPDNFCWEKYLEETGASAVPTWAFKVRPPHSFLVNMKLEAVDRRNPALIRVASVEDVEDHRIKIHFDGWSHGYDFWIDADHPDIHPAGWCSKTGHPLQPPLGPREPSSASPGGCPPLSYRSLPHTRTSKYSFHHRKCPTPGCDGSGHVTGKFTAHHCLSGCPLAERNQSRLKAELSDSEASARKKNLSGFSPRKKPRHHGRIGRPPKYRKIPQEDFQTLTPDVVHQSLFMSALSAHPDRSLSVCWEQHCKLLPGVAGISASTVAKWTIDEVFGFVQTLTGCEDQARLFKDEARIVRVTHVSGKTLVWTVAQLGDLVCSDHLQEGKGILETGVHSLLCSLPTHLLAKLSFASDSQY
# Test: qHTS Assay for the Inhibitors of L3MBTL1; also: nearly all actives have a fitted effect of over 60% in size
# Details: AlphaScreen L3MBTL1–H3K9me1 peptide binding; series mostly up to 57.1 µM; activity, negative = inhibition: at the top concentration
# Source text: The histone code is comprised of many post-translational modifications that occur mainly in histone tail peptides. The identity and location of these marks are read by a variety of histone binding proteins that are emerging as important regulators of cellular differentiation and development and are increasingly being implicated in numerous disease states. Small molecule probes that disrupt the interaction between histone binding proteins and chromatin would enable a systematic chemical biology study of proteins that read the histone code and could potentially reveal new targets for drug discovery. However, no such small molecules are known. This dearth of quality molecular probes can largely be attributed to the novelty of the target class and the lack of screening assays. This proposal details the development of the first high-throughput screening assay for the discovery of inhibitors of methyl-lysine binding proteins and how it can be be used to initiate a full-scale discovery effort for antagonists of histone binding proteins. Specifically, this work focuses on an AlphaScreen(tm)-based HTS assay for Malignant Brain Tumor (MBT) domain-containing proteins, which bind to the lower methylation states of lysine residues present in histone tail peptides.
# To each well, 2 uL of L3MBTL1 protein (final 50 nM) and 1 uL biotinylated histone peptide monomethylated at Lys9 [b-AHA-H3(1-15)K9me1] (final 75 nM) was added using a nanoliter dispenser. Formation of a protein-peptide complex proceeded at room temperature for 30 min. A Kalypsys pin-tool was employed to transfer 23 nL of library compound solution in DMSO to each well. Cefsulodin, found in a pilot screen of the LOPAC library to be a weak inhibitor of L3MBTL1 binding, was used as an intraplate control with a 16-point titration in duplicate. Following a 30 min incubation of the protein-peptide complex with compounds at room temperature, a mixture of 40 ug/mL each streptavidin-coated donor and nickel chelate acceptor AlphaScreen beads (final 10 ug/mL) was added in a 1 uL dispense for a final volume of 4 uL. Plates were incubated, protected from the light for 30 min at room temperature. Microplates were then be read on an EnVision multilabel plate reader using the 1,536 plate HTS AlphaScreen aperture (excitation time 80 ms, measurement time 240 ms).
# % is scaled to controls: 0 for no effect and ±100 for the full control effect; potency is read from the fitted curve at half-maximal effect.
Structure (SMILES),Potency,"activity, negative = inhibition"
Oc1ccc2ccccc2c1N=Nc1nccs1,3.98 µM (active),–
O=C(COC(=O)c1ccco1)Nc1ccc(Cl)cn1,–,-4.51% (inactive)
Cc1ccsc1C(=O)N/N=C/c1ccc([N+](=O)[O-])cc1,–,-0.894% (inactive)
Cn1cccc1/C=C1\SC(=O)N(CC(=O)Nc2ccc(F)cc2)C1=O,–,8.81% (inactive)
COc1ccc(NC(=O)Nc2cccc3cccnc23)cc1,–,2.33% (inactive)
Oc1ccc2ccccc2c1C=Nc1ccccc1,–,-9% (inactive)
CCC(CO)Oc1cc(NC(=O)c2cccc3ccccc23)c2ncn(C(C)C)c2c1 (stereo not drawn),–,-4.07% (inactive)
O=C(COC(=O)COc1cc(Cl)c(Cl)cc1Cl)NC1CC1,–,-1.35% (inactive)
O=C(N/N=C/C=C/c1ccco1)c1cccs1,31.6 µM (active),–
CCOc1ccccc1OCC(=O)Nc1ccccc1C(=O)NC1CC1,–,-6.53% (inactive)
O=S(=O)(c1ccccc1)N1CCC(c2ccccc2)CC1,–,17.6% (inactive)
Clc1cccc(CN2COc3c(cc(Cl)c4cccnc34)C2)c1,–,-15.3% (inactive)
Cc1cccc(-n2ncc3c(=O)[nH]c(SCC(=O)Nc4cc(C)on4)nc32)c1,–,-3.55% (inactive)
CCOc1cc(N2CCOCC2)c(OCC)cc1NC(=O)COc1cccc2cccnc12,–,-2.29% (inactive)
Cc1ccc(Cn2c(C)nc3c(c2=O)c2nc4ccccc4nc2n3Cc2ccco2)cc1,17.8 µM (active),–
COc1cc2c(-c3ccc4c(c3)OCO4)c(-c3ccsc3)oc(=O)c2cc1OC,–,-2.19% (inactive)
O=c1cc(N2CCN(Cc3ccccc3)CC2)c(-c2ccccc2)n[nH]1,–,-2.53% (inactive)
COc1cc(C=NNC(=O)c2cccnc2)ccc1OC(=O)c1ccccc1F,–,7.91% (inactive)
Cc1cc(C(=O)COc2ccccc2Cl)c(C)n1C1CC1,–,-9.04% (inactive)
O=C(COC(=O)C1CCCO1)Nc1nc(-c2ccc(F)cc2)cs1 (stereo not drawn),–,5.76% (inactive)
CCOC(=O)[C@@H]1[C@H]2COc3cc(OC)ccc3[C@@H]2N2C(=O)N(c3cccc(C)c3)C(=O)[C@@]12C,–,4.3% (inactive)
CN(CC(=O)NC1CCN(Cc2ccccc2)CC1)S(=O)(=O)c1ccc(Cl)s1,–,-0.592% (inactive)
CCOC(=O)c1sc2nc(CSc3ccccc3)[nH]c(=O)c2c1C,–,6.68% (inactive)
COc1ccc(-c2nnc(SCC(=O)c3cccs3)o2)c(OC)c1,–,-4.94% (inactive)
CC1(C)Cc2c(C#N)c(SCc3nc4ccccc4[nH]3)nc(N3CCOCC3)c2CO1,–,2.75% (inactive)
CCOc1ccc(S(=O)(=O)Nc2cccc(C(=O)NCC3(N4CCCCC4)CCCCC3)c2)cc1,–,-7.83% (inactive)

Structure (SMILES),Potency,"activity, negative = inhibition"
O=C(Nc1ccc(NC(=O)c2cccs2)cn1)c1ccco1,–,-4.02% (inactive)
Cc1occc1C(=O)Nc1cccc(S(=O)(=O)N2CCOCC2)c1,–,-5.85% (inactive)
COc1ccc2nc3n(c(=O)c2c1)-c1cc(C)ccc1C(=O)NC3Cc1ccc(O)cc1 (stereo not drawn),–,-4.33% (inactive)
COc1ccc(S(=O)(=O)N2CCCCC2)cc1NC(=O)COc1ccccc1,–,3.21% (inactive)
Cc1nc(-c2ccc(F)cc2)c(CC(=O)Nc2cccc(S(=O)(=O)N3CCOCC3)c2)s1,–,-4.77% (inactive)
Cc1ccccc1NC(=O)CSC(=O)c1ccccc1,–,-7.88% (inactive)
CCOc1ccc(-n2c(O)c(/C=N/Nc3nnc(C)c(=O)[nH]3)c3ccccc3c2=O)cc1,–,-28% (inactive)
CCCCOC(=O)Nc1nccs1,8.91 µM (active),–
C=CCOc1c(Br)cc(/C=N\n2nnnc2N)cc1OC,–,0.799% (inactive)
COc1cc(CN2CCC(C(N)=O)CC2)ccc1OCc1ccccc1,–,9.88% (inactive)
COC(=O)[C@]1(Cc2ccccc2)N[C@H](CN(C)S(=O)(=O)c2ccc(OC(F)(F)F)cc2)[C@@H]2C(=O)N(C)C(=O)[C@@H]21,–,-0.744% (inactive)
CN(C(=O)CSc1nnc(-c2ccc(C(C)(C)C)cc2)n1C)C1CCS(=O)(=O)C1 (stereo not drawn),–,-6.6% (inactive)
CSC1=N/C(=C\C=C\c2cccs2)C(=O)S1,20 µM (active),–
Oc1ccc(N=Nc2nccs2)c(O)c1,25.1 µM (active),–
COc1ccccc1Nc1nc(N)nc(CN(C)C2CCCCC2)n1,15.8 µM (active),–
COc1ccccc1C(CNC(=O)c1cccc(NS(=O)(=O)c2ccc(Br)cc2)c1)N(C)C (stereo not drawn),–,5.64% (inactive)
Cc1occc1-c1nnc(SCC(=O)NC2(C#N)CCCC2)n1C,–,-3.03% (inactive)
CCNC(=O)N(CC)C[C@H]1N[C@@](CC)(C(=O)OC)[C@H]2C(=O)N(Cc3ccccc3)C(=O)[C@@H]12,–,4.58% (inactive)
CC(C)(C)c1cc(C(=O)N/N=C/c2ccc([N+](=O)[O-])s2)n[nH]1,–,8.1% (inactive)
CCC(C)N(C(=O)CSc1nnnn1-c1ccccc1OC)C1CCS(=O)(=O)C1 (stereo not drawn),–,-0.112% (inactive)
Cc1ccc(S(=O)(=O)NC[C@H]2O[C@@H](n3cnc4c(N)ncnc43)[C@H](O)[C@@H]2O)s1,–,2.48% (inactive)
Cc1cccc(N=C2NC(=O)/C(=C/c3cn(C)c4ccccc34)S2)c1,–,-12.5% (inactive)
Cc1ccccc1NC(=S)NC(=O)Cc1ccc(Cl)cc1,–,0.475% (inactive)
COc1ccccc1C(CNC(=O)c1cccc(S(=O)(=O)Nc2ccc(F)cc2)c1)N(C)C (stereo not drawn),–,-4.55% (inactive)
CC(NC(=O)c1ccccc1C(=O)O)c1ccc(-n2ccnc2)cc1 (stereo not drawn),–,-1.91% (inactive)
Cc1nnc(SCC(=O)Nc2cccc(N)c2)n1-c1ccccc1,–,-2.05% (inactive)

Structure (SMILES),Potency,"activity, negative = inhibition"
CC(C#N)(NC(=O)CN1CCN(S(=O)(=O)c2cc(C(F)(F)F)ccc2Cl)CC1)C1CC1 (stereo not drawn),–,12.2% (inactive)
Cc1ccnc(SCC(=O)Nc2cccc(S(=O)(=O)N3CCOCC3)c2)n1,–,-1.74% (inactive)
COC(OC)c1ccnc(SCc2ccccc2Cl)n1,–,30.5% (inactive)
Cn1c2ccccc2c(=O)c2c(=O)n(Cc3ccco3)c(COc3ccccc3)nc21,12.6 µM (active),–
CCOCCOC(=O)C1=C(C)NC(=O)NC1c1ccc2c(c1)OCO2 (stereo not drawn),–,2.78% (inactive)
CC(C)[C@H](NC(=O)N1c2ccccc2NC(=O)[C@@H]1C(C)C)C(=O)N[C@H](C(=O)O)c1ccccc1,–,-10% (inactive)
O=C(CN1CCN(c2ccccc2O)CC1)NC(=O)NCc1ccccc1,–,-7.24% (inactive)
CCOC(=O)Cc1csc(NC(=O)Nc2ccccc2)n1,–,2.6% (inactive)
O=C(Nc1nnc(SCc2ccccc2)s1)c1ccco1,–,-1.74% (inactive)
Oc1c(C(c2ccccn2)N2CCOCC2)ccc2cccnc12 (stereo not drawn),8.91 µM (active),–
CN(C)c1ccc(C2N(C)C(=O)c3ccccc3N2C)cc1 (stereo not drawn),–,-3.44% (inactive)
O=C1CCCC(O)=C1N=Nc1ccc(S(=O)(=O)N2CCOCC2)cc1,–,-5.64% (inactive)
O=C(c1ccc(F)cc1)N1CCC(C(=O)N2CCN(S(=O)(=O)c3ccccc3Br)CC2)CC1,–,9.56% (inactive)
O=C(CSc1nc2ccccc2c(=O)n1-c1ccccc1F)N1CCOCC1,–,2.61% (inactive)
COc1ccc(-c2noc(CCC(=O)N3CCN(c4cccc(C)c4)CC3)n2)cc1,–,-5.84% (inactive)
Cc1ccc(-c2nnc(-c3ccc(NC(=O)c4cccs4)cc3)o2)cc1,–,1.12% (inactive)
O=C(CCC1CCCCC1)Nc1cc(C(F)(F)F)ccc1N1CCOCC1,–,16.3% (inactive)
Nc1ccc(Nc2cc(O)c3ncccc3c2)cc1,11.2 µM (active),–
CSC1=N/C(=C\c2ccc3c(c2)OCO3)C(=O)S1,–,-5.37% (inactive)
CCN(C(=O)Cc1nc(N)n[nH]1)C1(C(=O)Nc2ccccc2)CCCCC1,11.2 µM (active),–
CCOC(=O)c1ccccc1NS(=O)(=O)c1c(C)nc2sccn2c1=O,–,1.45% (inactive)
COc1ccc(Cl)cc1NC(=O)CN(C)C(=O)c1cc2ccccc2cc1OC,–,-1.92% (inactive)
Cn1cc[n+](C)c1COc1ccc(C=O)cc1,–,3.68% (inactive)
O=C1c2ccccc2C(=O)c2c1cccc2N1CCN(CCO)CC1,–,-14.1% (inactive)
Cc1ccc(NC(=O)C(c2ccccc2)N2CCN(C(=O)c3ccco3)CC2)cc1 (stereo not drawn),–,-8.06% (inactive)
CC(OC(=O)c1ccc(S(=O)(=O)N2CCOCC2)cc1)c1ccccc1 (stereo not drawn),–,11.6% (inactive)

Structure (SMILES),Potency,"activity, negative = inhibition"
O=C(OCC(=O)N1CCCCCC1)c1cnc(Cl)c(Cl)c1,–,0.852% (inactive)
O=C(CC1N=C2c3ccccc3N=C(SCc3ccccc3Cl)N2C1=O)NCc1ccco1 (stereo not drawn),–,-7.4% (inactive)
COc1ccc(/C=N/Nc2nc3ccccc3c(=O)[nH]2)cc1,–,4.78% (inactive)
O=C(N/N=C/c1ccco1)c1ccc(C(=O)N/N=C/c2ccco2)o1,–,-10.8% (inactive)
Cc1cc(C)c2nc(-c3ccco3)cc(C(=O)O)c2c1,3.16 µM (active),–
O=C(NCC#CCSc1nnc(-c2cccc3ccccc23)o1)c1cccs1,inactive and 10 µM (active),–
CC(C)(C)OC(=O)NCCCCCNC(=O)c1[nH]cnc1C(=O)Nc1nccs1,28.2 µM (active),–
CC(OC(=O)CNC(=O)c1ccc(Cl)c([N+](=O)[O-])c1)C(=O)NCc1ccco1 (stereo not drawn),–,-1.26% (inactive)
COc1ccccc1Nc1nc(N)nc(CSC(=S)N2CCOCC2)n1,–,-0.65% (inactive)
Cc1nc2sc(C(c3ccco3)N3CCOCC3)c(O)n2n1 (stereo not drawn),–,-0.458% (inactive)
O=C(COC(=O)c1cccnc1Cl)NC12CC3CC(CC(C3)C1)C2,–,2.98% (inactive)
COCCNC(=O)Nc1ccc2nc(-c3ccco3)c(-c3ccco3)nc2c1,2.82 µM (active),–
CCCCn1c(N)c(N(CC(C)C)C(=O)CN(C)S(=O)(=O)c2ccc(F)cc2)c(=O)[nH]c1=O,–,5.09% (inactive)
O=C(COC(=O)c1ccc(F)cc1F)Nc1ncccn1,20 µM (active),–
Cc1c(NC(=O)/C=C/C(=O)O)cccc1[N+](=O)[O-],–,4.64% (inactive)
O=C(NCc1ccccn1)c1ccc2nc(-c3ccco3)c(-c3ccco3)nc2c1,3.55 µM (active),–
CCc1nnc(NC(=O)/C=C/c2ccc(C)o2)s1,–,5.81% (inactive)
CCOC(=O)N1CCN(C(=O)C(C)NC(=O)c2ccco2)CC1 (stereo not drawn),–,4.15% (inactive)
Cc1c(OC(C)C(=O)NCC2CCC(C(=O)O)CC2)ccc2c1oc(=O)c1ccccc12 (stereo not drawn),–,-4.44% (inactive)
CN(C)c1ccc(-n2cccc2/C=C2/SC(=Nc3ccc(F)cc3)NC2=O)cc1,–,-2.95% (inactive)
N#Cc1ccccc1CN1C(=O)S/C(=C/c2cccn2-c2cccc(C(=O)O)c2)C1=O,22.4 µM (active),–
O=[N+]([O-])c1ccc(C=Nc2ccc(Cl)cc2Cl)s1,25.1 µM (active),–
O=C1N/C(=C/c2cccs2)C(=O)N1Cc1ccc(F)cc1,–,7.41% (inactive)
Oc1c(CN2CCCC2)cc(COCc2ccccc2)c2cccnc12,inactive and 28.2 µM (active),–
CCOC(=O)c1cn[nH]c1NC(=S)Nc1ccccc1,–,34.9% (inactive)
